Records with an inconclusive call do not appear. Where a call stands in place of a potency, no number is given. Active and inactive are the calls of the source. Calls follow the shape of the full dose curve.

Muscarinic acetylcholine receptor M1 (Homo sapiens), sequence (P11229 whole entry, looked up): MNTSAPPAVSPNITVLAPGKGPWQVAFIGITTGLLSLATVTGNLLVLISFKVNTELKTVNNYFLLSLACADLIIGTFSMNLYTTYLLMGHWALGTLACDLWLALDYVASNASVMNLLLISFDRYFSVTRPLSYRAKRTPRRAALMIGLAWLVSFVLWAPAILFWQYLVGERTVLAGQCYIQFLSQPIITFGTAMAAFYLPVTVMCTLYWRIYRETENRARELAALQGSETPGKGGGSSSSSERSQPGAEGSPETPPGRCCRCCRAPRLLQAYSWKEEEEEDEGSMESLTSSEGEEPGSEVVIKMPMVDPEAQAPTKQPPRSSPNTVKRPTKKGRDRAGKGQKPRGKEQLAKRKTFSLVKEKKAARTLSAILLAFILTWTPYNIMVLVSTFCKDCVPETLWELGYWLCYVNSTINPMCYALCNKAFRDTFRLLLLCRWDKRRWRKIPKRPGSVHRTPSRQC

For one experiment, the target named is Muscarinic acetylcholine receptor M1 (Homo sapiens) (UniProt P11229). As to the kind of experiment: Cholinergic receptor muscarinic 1 (CHRM1) small molecule antagonists, cell-based qHTS assay (AID 1963588). Also: nearly all actives have a fitted effect of over 40% in size. The conditions noted are these: CHRM1-CHO antagonist mode, calcium flux fluorescence; series mostly up to 61.5 µM. In short, it runs like this:
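CHRM1-CHO calcium-flux assay, antagonist mode. Cells were seeded 18 h, dye-loaded 1 h at 37 C and given compound for 5 min at RT, then acetylcholine was added at 50nM. FDSS fluorescence was read 3 min; 15 concentrations, three runs.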
On the technique in general: Quantitative high-throughput screening tests each substance at several concentrations.
For the compound `ClC(Cl)=C(c1ccc(Cl)cc1)c1ccc(Cl)cc1`, the Potency entry was “inactive”.

For `ClCCN1CCOCC1`, the Potency entry was “inactive”.

Regarding `C1CCC2CCCCC2C1` (configuration not stated), the Potency entry is “inactive”.

For the compound `CC12CC1(C)C(=O)N(c1cc(Cl)cc(Cl)c1)C2=O` (configuration not stated), the Potency entry was “inactive”.

On to `ClCc1cccnc1`, for which the Potency entry was “inactive”.

Consider `CNC(=O)O/N=C/C(C)(C)S(C)=O` (configuration not stated), for which the Potency result is “inactive”.

`CN(C)C(=O)Nc1ccc(Cl)cc1`: the Potency entry is “inactive”.

In the case of `Cc1ccccc1CCl`, the Potency result was “inactive”.

With `CCOP(=S)(OCC)SCSc1cc(Cl)ccc1Cl`, the Potency entry is “inactive”.

As for `Nc1c(Br)cc([N+](=O)[O-])cc1[N+](=O)[O-]`, the Potency result is “inactive”.

In the case of `COC[C@@H](NC(C)=O)C(=O)NCc1ccccc1`, the Potency entry is “inactive”.

As to `COc1cc(OC)nc(NC(=O)NS(=O)(=O)c2ncccc2C(=O)N(C)C)n1`, the Potency result was “inactive”.

In the case of `OCC(Br)CBr` (configuration not stated), the Potency result is “inactive”.

As to `c1ccc(C2CO2)cc1` (configuration not stated), the Potency entry was “inactive”.

As for `CCN(C)N=O`, the Potency entry is “inactive”.

On to `C=CC(=O)OCCO`, for which the Potency entry is “inactive”.

For the compound `CCOP(OCC)OCC`, the Potency result is “inactive”.

As to `CC(=O)C1CCOC1=O` (configuration not stated), the Potency result is “inactive”.

`C#CCOC(=O)/C=C(C)/C=C/CC(C)CCCC(C)C` (configuration not stated): the Potency entry was “inactive”.

As to `CCN(CC)C1CCCCC1`, the Potency entry is “inactive”.

Turning to `CCCCC(CC)COC(=O)c1ccc(C(=O)OCC(CC)CCCC)c(C(=O)OCC(CC)CCCC)c1` (configuration not stated), the Potency entry was “inactive”.

In the case of `O=C(CCl)CCl`, the Potency result is “inactive”.

For the compound `CCCCN=C=O`, the Potency result was “inactive”.

As to `COc1nc(NC(C)C)nc(NC(C)C)n1`, the Potency result is “inactive”.

Turning to `CCOc1cc(C=O)ccc1O`, the Potency result is “inactive”.

`Cl/C=C\CCl`: the Potency entry is “inactive”.

Take `C=CC(=O)NC(C)(C)CC(C)=O`: the Potency entry was “inactive”.

In the case of `Cc1ccc(N)cc1C`, the Potency result is “inactive”.

With `CC(C)(Cl)Cl`, the Potency entry is “inactive”.

On to `CCOS(C)(=O)=O`, for which the Potency entry is “inactive”.

For the compound `O=C([O-])c1ccccn1.O=C([O-])c1ccccn1.O=C([O-])c1ccccn1.[Cr+3]`, the Potency entry is “inactive”.

On to `BrCCc1ccccc1`, for which the Potency result is “inactive”.

For the compound `COCC(=O)N(c1c(C)cccc1C)[C@H](C)C(=O)OC`, the Potency entry was “inactive”.

For `CN(C)C(=O)C(c1ccccc1)c1ccccc1`, the Potency result is “inactive”.

Turning to `CN(CCCC(=O)c1cccnc1)N=O`, the Potency entry was “inactive”.

For `COC(=O)[C@@H](N)CCCN/C(N)=N/[N+](=O)[O-]`, the Potency result is “inactive”.

For `CC[N+](=O)[O-]`, the Potency entry is “inactive”.

Turning to `CCCCCCC1CCOC1=O` (configuration not stated), the Potency entry is “inactive”.

As to `O=[N+]([O-])c1ccccc1O`, the Potency result was “inactive”.

A further experiment has the same target. In words: Cholinergic receptor muscarinic 1 (CHRM1) small molecule agonists, cell-based qHTS assay (AID 1963589). Also: nearly all actives have a fitted effect of over 35% in size. The conditions noted are these: CHRM1-CHO cells, agonist mode, calcium flux fluorescence; series mostly up to 76.8 µM. An outline of the steps:
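Measures agonist-induced intracellular calcium rise. Stable human CHRM1 CHO line, 1 h dye load at 37 C, compounds from DMSO, kinetic fluorescence read.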
As for `ClC(Cl)=C(c1ccc(Cl)cc1)c1ccc(Cl)cc1`, the Potency entry was “inactive”.

Consider `ClCCN1CCOCC1`, for which the Potency result was “inactive”.

Turning to `C1CCC2CCCCC2C1` (configuration not stated), the Potency result is “inactive”.

`CC12CC1(C)C(=O)N(c1cc(Cl)cc(Cl)c1)C2=O` (configuration not stated): the Potency result is “inactive”.

On to `ClCc1cccnc1`, for which the Potency entry is “inactive”.

On to `CNC(=O)O/N=C/C(C)(C)S(C)=O` (configuration not stated), for which the Potency result was “inactive”.

On to `CN(C)C(=O)Nc1ccc(Cl)cc1`, for which the Potency entry is “inactive”.

Consider `Cc1ccccc1CCl`, for which the Potency result is “inactive”.

Regarding `CCOP(=S)(OCC)SCSc1cc(Cl)ccc1Cl`, the Potency entry is “inactive”.

Consider `Nc1c(Br)cc([N+](=O)[O-])cc1[N+](=O)[O-]`, for which the Potency result is “inactive”.

As for `COC[C@@H](NC(C)=O)C(=O)NCc1ccccc1`, the Potency entry is “inactive”.

In the case of `COc1cc(OC)nc(NC(=O)NS(=O)(=O)c2ncccc2C(=O)N(C)C)n1`, the Potency result is “inactive”.

Turning to `OCC(Br)CBr` (configuration not stated), the Potency entry was “inactive”.

For `c1ccc(C2CO2)cc1` (configuration not stated), the Potency result was “inactive”.

In the case of `CCN(C)N=O`, the Potency result was “inactive”.

On to `C=CC(=O)OCCO`, for which the Potency entry was “inactive”.

Take `CCOP(OCC)OCC`: the Potency entry was “inactive”.

Regarding `CC(=O)C1CCOC1=O` (configuration not stated), the Potency result was “inactive”.

On to `C#CCOC(=O)/C=C(C)/C=C/CC(C)CCCC(C)C` (configuration not stated), for which the Potency entry was “inactive”.

As to `CCN(CC)C1CCCCC1`, the Potency result was “inactive”.

As to `CCCCC(CC)COC(=O)c1ccc(C(=O)OCC(CC)CCCC)c(C(=O)OCC(CC)CCCC)c1` (configuration not stated), the Potency entry was “inactive”.

As for `O=C(CCl)CCl`, the Potency entry was “inactive”.

As to `CCCCN=C=O`, the Potency entry is “inactive”.

For the compound `COc1nc(NC(C)C)nc(NC(C)C)n1`, the Potency result is “inactive”.

Consider `CCOc1cc(C=O)ccc1O`, for which the Potency result is “inactive”.

As for `Cl/C=C\CCl`, the Potency result was “inactive”.

`C=CC(=O)NC(C)(C)CC(C)=O`: the Potency result was “inactive”.

In the case of `Cc1ccc(N)cc1C`, the Potency result is “inactive”.

On to `CC(C)(Cl)Cl`, for which the Potency entry was “inactive”.

For the compound `CCOS(C)(=O)=O`, the Potency entry is “inactive”.

Consider `O=C([O-])c1ccccn1.O=C([O-])c1ccccn1.O=C([O-])c1ccccn1.[Cr+3]`, for which the Potency entry was “inactive”.

Consider `BrCCc1ccccc1`, for which the Potency result was “inactive”.

Take `COCC(=O)N(c1c(C)cccc1C)[C@H](C)C(=O)OC`: the Potency entry was “inactive”.

Regarding `CN(C)C(=O)C(c1ccccc1)c1ccccc1`, the Potency entry is “inactive”.

`CN(CCCC(=O)c1cccnc1)N=O`: the Potency result is “inactive”.

Regarding `COC(=O)[C@@H](N)CCCN/C(N)=N/[N+](=O)[O-]`, the Potency result was “inactive”.

Turning to `CC[N+](=O)[O-]`, the Potency result is “inactive”.

Turning to `CCCCCCC1CCOC1=O` (configuration not stated), the Potency result was “inactive”.

In the case of `O=[N+]([O-])c1ccccc1O`, the Potency result was “inactive”.

Test system in a further experiment: not listed separately
In words: cAMP Responsive Elements (CRE) small molecule agonists, cell-based qHTS assay (AID 1963590). The conditions noted are these: CRE-bla HEK293T, beta-lactamase FRET ratio, 3 h; series mostly up to 92.4 µM. In short, it runs like this:
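A CRE-responsive beta-lactamase reporter in HEK 293T cells was used. Treatment ran 3 h at 37 C; detection used LiveBLAzer B/G FRET substrate for 2 h at room temperature.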
For `ClC(Cl)=C(c1ccc(Cl)cc1)c1ccc(Cl)cc1`, the Potency entry was “inactive”.

With `ClCCN1CCOCC1`, the Potency entry is “inactive”.

Regarding `C1CCC2CCCCC2C1` (configuration not stated), the Potency entry was “inactive”.

With `CC12CC1(C)C(=O)N(c1cc(Cl)cc(Cl)c1)C2=O` (configuration not stated), the Potency result was “inactive”.

As to `ClCc1cccnc1`, the Potency result was “inactive”.

`CNC(=O)O/N=C/C(C)(C)S(C)=O` (configuration not stated): the Potency result is “inactive”.

`CN(C)C(=O)Nc1ccc(Cl)cc1`: the Potency entry is “inactive”.

`Cc1ccccc1CCl`: the Potency result is “inactive”.

Turning to `CCOP(=S)(OCC)SCSc1cc(Cl)ccc1Cl`, the Potency result is “inactive”.

`Nc1c(Br)cc([N+](=O)[O-])cc1[N+](=O)[O-]`: the Potency result was “inactive”.

On to `COC[C@@H](NC(C)=O)C(=O)NCc1ccccc1`, for which the Potency entry is “inactive”.

Take `COc1cc(OC)nc(NC(=O)NS(=O)(=O)c2ncccc2C(=O)N(C)C)n1`: the Potency result is “inactive”.

On to `OCC(Br)CBr` (configuration not stated), for which the Potency result was “inactive”.

Take `c1ccc(C2CO2)cc1` (configuration not stated): the Potency entry is “inactive”.

`CCN(C)N=O`: the Potency result was “inactive”.

Consider `C=CC(=O)OCCO`, for which the Potency result was “inactive”.

Regarding `CCOP(OCC)OCC`, the Potency result was “inactive”.

As to `CC(=O)C1CCOC1=O` (configuration not stated), the Potency result is “inactive”.

Turning to `C#CCOC(=O)/C=C(C)/C=C/CC(C)CCCC(C)C` (configuration not stated), the Potency result was “inactive”.

Turning to `CCN(CC)C1CCCCC1`, the Potency result is “inactive”.

Take `CCCCC(CC)COC(=O)c1ccc(C(=O)OCC(CC)CCCC)c(C(=O)OCC(CC)CCCC)c1` (configuration not stated): the Potency entry was “inactive”.

As for `O=C(CCl)CCl`, the Potency entry was “inactive”.

With `CCCCN=C=O`, the Potency result was “inactive”.

With `COc1nc(NC(C)C)nc(NC(C)C)n1`, the Potency result was “inactive”.

Take `CCOc1cc(C=O)ccc1O`: the Potency entry is “inactive”.

Consider `Cl/C=C\CCl`, for which the Potency result was “inactive”.

With `C=CC(=O)NC(C)(C)CC(C)=O`, the Potency entry is “inactive”.

Regarding `Cc1ccc(N)cc1C`, the Potency result was “inactive”.

For the compound `CC(C)(Cl)Cl`, the Potency result is “inactive”.

As for `CCOS(C)(=O)=O`, the Potency entry is “inactive”.

For `O=C([O-])c1ccccn1.O=C([O-])c1ccccn1.O=C([O-])c1ccccn1.[Cr+3]`, the Potency entry is “inactive”.

Take `BrCCc1ccccc1`: the Potency entry was “inactive”.

As for `COCC(=O)N(c1c(C)cccc1C)[C@H](C)C(=O)OC`, the Potency entry is “inactive”.

In the case of `CN(C)C(=O)C(c1ccccc1)c1ccccc1`, the Potency entry was “inactive”.

For `CN(CCCC(=O)c1cccnc1)N=O`, the Potency entry was “inactive”.

Turning to `COC(=O)[C@@H](N)CCCN/C(N)=N/[N+](=O)[O-]`, the Potency result is “inactive”.

As for `CC[N+](=O)[O-]`, the Potency result is “inactive”.

Regarding `CCCCCCC1CCOC1=O` (configuration not stated), the Potency result was “inactive”.

Regarding `O=[N+]([O-])c1ccccc1O`, the Potency entry was “inactive”.
